For 16 compounds, Potency results are on record in PubChem BioAssay (NCATS).

Common to all, as to test: qHTS profiling for inhibitors of Plasmodium falciparum proliferation (AID 504749); note: nearly all actives have a fitted effect of over 60% in size
What all share (conditions): P. falciparum in erythrocytes, SYBR Green DNA, 72 h; series mostly up to 28.7 µM

One experiment concerns CP211. In short, it runs like this: (§1)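 Infected RBCs, 0.3% parasitemia/2.5% Hct final; cpd 72 h, 37 C, 5% CO2; lysis buffer with saponin/triton/SYBR Green I, o/n RT dark; FI 485/535; norm. to artemisinin (0.29 uM) and DMSO.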
The test system of a further experiment is CP215. Summed up:
as §1

A further experiment relates to CP217. Summed up:
as §1

A further experiment has as its system CP237. Summed up:
as §1

A further experiment concerns CP238. Summed up:
as §1

The next experiment has as its system CP247. Summed up:
as §1

In the next experiment the test system is CP250. In short, it runs like this:
as §1

In another experiment the test system is CP252. In short, it runs like this: as §1
Another experiment deals with CP256. In short, it runs like this:
as §1

Results filed as inconclusive are left out. Active and inactive are the calls of the source. Calls come from the whole dose curve; as a rule, active = well fitted inhibition curve with a large enough effect; inconclusive = small, poorly fitted or top-dose-only effect; inactive = flat fitted curve, though single readings scatter.
Potency is the fitted concentration of half-maximal effect.

Take `Cc1ncc([N+](=O)[O-])n1CC(C)O` (configuration not stated): the Potency result with CP211, in the experiment on CP215, with CP217, in the experiment with CP237, with CP238 and in the experiment on CP247 was “inactive” in each case. The Potency entry in the experiment with CP250, with CP252 and in the experiment with CP256 was “inactive” in each case.

For `Nc1ccn([C@@H]2O[C@H](CO)[C@@H](O)C2O)c(=O)n1` (some centres not stated), the Potency entry in the experiment on CP211, in the experiment with CP215, with CP217, in the experiment with CP237, in the experiment on CP238 and in the experiment on CP247 was “inactive” in each case. In addition, the Potency result in the experiment with CP250, in the experiment with CP252 and in the experiment with CP256 was “inactive” in each case.

As to `CCCCCCCCCCCCCCCCCCCCCCO`, the Potency result in the experiment with CP211, with CP215, with CP217, in the experiment with CP237, in the experiment with CP238 and in the experiment on CP247 was “inactive” in each case. For the same compound, the Potency entry with CP250, with CP252 and in the experiment with CP256 was “inactive” in each case.

For `Oc1ccc(OCc2ccccc2)cc1`, the Potency entry with CP211, with CP215, in the experiment on CP217, in the experiment on CP237, in the experiment with CP238 and in the experiment on CP247 was “inactive” in each case. Besides, the Potency entry in the experiment on CP250, with CP252 and with CP256 was “inactive” throughout.

In the case of `Nc1cccc2c1CN(C1CCC(=O)NC1=O)C2=O` (configuration not stated), the Potency result with CP211, in the experiment on CP215, in the experiment on CP217, in the experiment on CP237, in the experiment with CP238 and in the experiment with CP247 was “inactive” each time. Also, the Potency entry with CP250, with CP252 and with CP256 was “inactive” throughout.

As to `CN(C)c1ccc2nc3ccc(=[N+](C)C)cc-3sc2c1`, the Potency with CP211 was 60.1 nM (active); with CP215, 120 nM (active); in the experiment with CP217, 89.1 nM (active); in the experiment with CP237, 12.6 nM (active); in the experiment on CP238, 100 nM (active); with CP247 it was 141 nM (active). For the same compound, the values for the Potency with CP250, with CP252 and in the experiment with CP256 were 141 nM (active), 89.1 nM (active) and 63.1 nM (active), respectively.

Take `CCCCN(CCCC)CCC(O)c1cc2c(Cl)cc(Cl)cc2c2cc(C(F)(F)F)ccc12` (configuration not stated): the Potency in the experiment with CP211 was 64.2 nM (active); with CP215, 28.7 nM (active); in the experiment with CP217, 12.6 nM (active); in the experiment on CP237 it was 5.6 nM (active); in the experiment with CP238, 7.9 nM (active); in the experiment with CP247, 17.8 nM (active). The Potency in the experiment with CP250 was 31.6 nM (active); in the experiment on CP252, 15.8 nM (active); in the experiment with CP256, 141 nM (active).

`O=C(O)CCNC(=O)c1ccc(N=Nc2ccc(O)c(C(=O)O)c2)cc1`: the Potency entry in the experiment on CP211, in the experiment on CP215, in the experiment on CP217, in the experiment on CP237, with CP238 and in the experiment with CP247 was “inactive” throughout. Moreover, the Potency entry with CP250, with CP252 and in the experiment with CP256 was “inactive” each time.

Turning to `Clc1ccc(C(Cn2ccnc2)OCc2ccsc2Cl)c(Cl)c1` (configuration not stated), the Potency in the experiment on CP211 is 13500 nM (active); in the experiment on CP215, 6010 nM (active); in the experiment on CP217 it was 5010 nM (active); with CP237 it was 3980 nM (active); in the experiment on CP238, 10000 nM (active); in the experiment with CP247, 5010 nM (active). In addition, the Potency in the experiment on CP250 is 11200 nM (active); with CP252, 7940 nM (active); with CP256, 10000 nM (active).

As for `O=P(O)(O)C(O)(Cn1ccnc1)P(=O)(O)O`, the Potency entry in the experiment with CP211, in the experiment on CP215, in the experiment with CP217, in the experiment with CP237, in the experiment on CP238 and in the experiment on CP247 was “inactive” throughout. The Potency result in the experiment with CP250, in the experiment with CP252 and with CP256 was “inactive” each time.

With `CCC1=C(C)CN(C(=O)NCCc2ccc(S(=O)(=O)NC(=O)NC3CCC(C)CC3)cc2)C1=O` (configuration not stated), the Potency result in the experiment on CP211, with CP215, with CP217, in the experiment on CP237, with CP238 and with CP247 was “inactive” each time. For the same compound, the Potency entry in the experiment with CP250, in the experiment with CP252 and in the experiment with CP256 was “inactive” each time.

As to `CCC(C)(Oc1ccc(C2(c3ccc(OC(C)(CC)C(=O)O)cc3)CCCCC2)cc1)C(=O)O` (configuration not stated), the Potency entry in the experiment with CP211, in the experiment with CP215, with CP217, with CP237, with CP238 and in the experiment with CP247 was “inactive” throughout. Besides, the Potency entry with CP250, in the experiment with CP252 and in the experiment on CP256 was “inactive” each time.

With `CCCOc1ccc2nc(NC(=O)OC)[nH]c2c1`, the Potency result with CP211, in the experiment on CP215, in the experiment on CP217, in the experiment on CP237, with CP238 and with CP247 was “inactive” in each case. The Potency entry in the experiment on CP250, in the experiment on CP252 and in the experiment on CP256 was “inactive” throughout.

For `CS(=O)(=O)OCCCCOS(C)(=O)=O`, the Potency entry in the experiment with CP211, in the experiment on CP215, in the experiment on CP217, in the experiment with CP237, in the experiment with CP238 and in the experiment on CP247 was “inactive” each time. In addition, the Potency result with CP250, with CP252 and in the experiment with CP256 was “inactive” each time.

As for `COCCCOc1ccnc(CS(=O)c2nc3ccccc3[nH]2)c1C` (configuration not stated), the Potency result with CP211, in the experiment on CP215, with CP217, in the experiment on CP238, in the experiment with CP250 and in the experiment on CP252 was “inactive” throughout. Also, the Potency result with CP256 is “inactive”.

For the compound `O=C1CCc2ccc(OCCCCN3CCN(c4cccc(Cl)c4Cl)CC3)cc2N1`, the Potency entry in the experiment with CP211, in the experiment with CP215 and in the experiment with CP256 was “inactive” in each case. For the same compound, in the experiment on CP237, the Potency was 14100 nM (active).
